Most compounds without a hit are left out; they make up all but 20% or so of the library.
Shiga inhibitor: A qHTS for Small Molecule Inhibitors of Shiga Toxin | Vero cells, Shiga toxin protein synthesis inhibition reporter | inhibition, % at 38.7 µM | hit rate 9.2% among 290,000 | AID 2315, 2010; in the data active = inhibition mostly above about 28%, no sharp cut-off; inactive = mostly below about 43%; also: 0% is about no effect
HCMV antiviral: qHTS Assay for inhibitors of the human cytomegalovirus (HCMV). activity change, negative = inhibition, % at 57.5 µM. hit rate 4.5% among 410,000. AID 1259415, 2018. HFF cells, HCMV-luciferase reporter, 72 h; hits give low values; in the data active = activity change below about -60%; inconclusive = no clear call, values can overlap the other calls; inactive = above about -39%; also: % is scaled to controls: 0 for no effect and ±100 for the full control effect
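Two-dose cell screen: HFF monolayers treated with compounds and infected with luciferase-expressing HCMV at 1 PFU/cell, 72 h at 37C, then lysed for luciferase measurement.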
Cycloheximide cs: Cycloheximide Counterscreen for Small Molecule Inhibitors of Shiga Toxin. max response, %. hit rate 12% among 300,000. cell reporter, cycloheximide protein synthesis inhibition counterscreen; in the data active = max response mostly above about 13%, no sharp cut-off; inactive = mostly below about 14%; also: read at 38.3 µM for the half of the compounds with a filed dose; 0% is about no effect
Pf growth 96h: Primary qHTS for delayed death inhibitors of the malarial parasite plastid, 96 hour incubation; Potency, µM (highest dose often 28.7 µM), without a hit: at the top dose activity change, negative = inhibition, actives largely listed as inhibitors; hit rate 6.9% among 320,000; P. falciparum luciferase reporter growth, 96 h; also: potency is read from the fitted curve at half-maximal effect; % is scaled to controls: 0 for no effect and ±100 for the full control effect
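Delayed-death screen, second-generation endpoint: infected erythrocytes, 2% hematocrit, 0.05% parasitemia final; 96 hours at 37 C, 5% CO2; luciferase detection reagent; luminescence decrease equals reduced growth.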
Pf growth 48h: Primary qHTS for delayed death inhibitors of the malarial parasite plastid, 48 hour incubation. P. falciparum luciferase growth in erythrocytes, 48 h. Potency, µM (top dose mostly 28.7 µM), without a hit: at the top dose activity change, negative = inhibition, actives largely listed as inhibitors. hit rate 5.9% among 310,000. AID 504832, 2011; also: potency is read from the fitted curve at half-maximal effect; % is scaled to controls: 0 for no effect and ±100 for the full control effect
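In quantitative HTS format, infected erythrocytes bearing luciferase-reporter parasites were treated for a single generation at 37 C. Luminescence after adding detection reagent served as the growth measure.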
Numbers without * were called inactive; ? = inconclusive; . = not tested or not shown; [ ] = another dose, or the depositor's remark. Unless noted, calls follow the shape of the dose curve; as a rule, active = well fitted inhibition curve with a large enough effect; inconclusive = small, poorly fitted or top-dose-only effect, or another doubt; inactive = no such curve, though single readings can be large or run the other way.

SMILES	Shiga inhibitor	HCMV antiviral	Cycloheximide cs	Pf growth 96h	Pf growth 48h
COc1ccc2c(c1)[C@@H](NC(=O)c1c(C)noc1C)[C@H](C)[C@@H](c1ccccc1)N2Cc1cccc(F)c1	.	-4	.	.	.
Cc1ccc2c(CN(C)Cc3cccc(F)c3)cc(=O)oc2c1C	55	-18	22*	3%	-8%
C#CCOC(=O)CCCN1C(=O)c2cccc3cccc(c23)C1=O	.	-20	.	.	.
Cc1ccc2oc(C(Cl)(Cl)Cl)cc(=O)c2c1	-15	-89*	-3	1.9µM*	3.3µM*
O=c1[nH]c(=O)n(Cc2ccc(Oc3ccccc3)cc2)cc1Br	-5	-37	-2	17%	4%
O=C(Nc1ccccc1)OCCOc1ccc(Br)cc1	2	-7	-2	96%	-14%
O=C(Nc1ccc2nc([C@H]3C[C@H](O)[C@@H](CO)O3)[nH]c2c1)NC(c1ccccc1)c1ccccc1	.	-6	.	.	.
CC(/C=C/c1ccccc1)=N/NC(=O)CNC(=O)c1ccccc1F	16	?	22	43%	-10%
Cc1ccccc1Nc1nc(N)nc(CSc2nc3ccccc3c(=O)n2C)n1	-12	-36	-1	.	-12%
CCN(CC)c1ccc(S(=O)(=O)N2CCOCC2)cc1NC(=O)CSC(=S)N1CCCC1	15	6	-1	10µM*	?
O=C(Nc1cccnc1)c1ccc(CN2CCc3ccccc3C2)cc1	-8	-35	-4	.	-14%
COc1ccccc1N1CCN(c2nc3ccccn3c(=O)c2C=O)CC1	35*	45	29*	?	-6%
Cc1ccc(C2CCN(C(=O)Nc3ccc(Cl)cc3)C2)cc1 (stereo not given)	.	-18	.	.	.
CCN(CC)c1ccc(NC(=O)c2sc3nc(-c4ccccc4)cn3c2C)cc1	.	-25	.	.	.
O=c1[nH]c(=O)n(Cc2ccccc2)c(O)c1C=NCCCn1ccnc1	20	-27	-1	28%	3%
NS(=O)(=O)c1ccc(CNC(=O)CNC(=O)c2ccc(F)cc2)cc1	68*	7	15*	31%	16%
CC(C)(C)c1cc(NC(=O)Nc2ccccc2OC(F)(F)F)no1	13	?	5	?	12µM*
COc1ccc(-c2nc(C)sc2CC(=O)O)cc1	1	-83*	1	.	?
CC(=O)N1CC(C)Sc2ccc(S(=O)(=O)N3CCCCC3)cc21 (stereo not given)	-7	-28	8	19%	7%
CC(=O)OC(C(=O)N1CCN(c2ccc(F)cc2)CC1)c1ccccc1 (stereo not given)	-9	-15	5	12µM*	32%
CC1=C(C#N)C(c2ccccc2)C2=C(N1)c1ccccc1C2=O (stereo not given)	-16	-71*	-2	15µM*	?
Cc1ccc(S(=O)(=O)Nc2cccc3cccnc23)cc1	-9	-105*	12	3.7µM*	.
CCC(=O)NC(Nc1sc2c(c1C(=O)OC)CCN(C)C2)(C(F)(F)F)C(F)(F)F	-1	-101*	-3	?	?
CC(C(=O)Nc1ccc(Cl)cc1)N(C)Cc1cccs1 (stereo not given)	21	-22	12	-19%	9%
CCN(CC(=O)Nc1cc(Cl)ccc1C)C(=O)C1CCCCC1	9	-61*	-4	-25%	-6%
SMILES	Shiga inhibitor	HCMV antiviral	Cycloheximide cs	Pf growth 96h	Pf growth 48h
O=C(c1ccc(Oc2ccc(C(F)(F)F)cc2[N+](=O)[O-])cc1)N1CCOCC1	13	-83*	3	-4%	-5%
Cc1[nH]n(-c2ccccc2)c(=O)c1/C=N/O	-15	28	-2	?	36%
FC(F)(F)Oc1ccc(Nc2nc(N3CCOCC3)nc(N3CCOCC3)n2)cc1	11	-34	-9	12µM*	?
COc1ccc(/C=C/c2nc(C#N)c(NCCc3ccccc3)o2)cc1OC	.	18	.	.	.
Cc1nc(-c2ccc(F)cc2)c(CC(=O)N2CCN(S(=O)(=O)c3cccc(F)c3)CC2)s1	.	-7	.	?	?
Cc1cccc(CSc2ncc(Cl)c(C(=O)Nc3nc4ccc(F)cc4s3)n2)c1	.	13	.	.	.
Cn1ccc2c(N3c4ccccc4CCc4ccccc43)cc3c(c21)C1CCC3C1 (stereo not given)	.	-93*	.	.	.
COc1ccc(CNS(=O)(=O)c2c(C)[nH]c(C)c2C(=O)N2CCCC2)cc1	-2	-62*	1	10%	-2%
CCOc1cc(/C=N/Nc2ccc(C(=O)O)cc2)ccc1OC(=O)c1ccccc1C	42	-4	42*	69%	80%
O=C(c1ccco1)N1CCN(c2nc(C(F)(F)F)nc3c2nnn3Cc2ccccc2)CC1	17	-76*	5	.	9.3µM*
CCCc1cc(=O)oc2c(C)c(OCC(=O)NCCCn3ccnc3)ccc12	-4	-10	-2	?	-8%
Cc1ccc(NC(=S)N(CCCN2CCCC2)Cc2cccn2Cc2ccc(Cl)cc2)cc1C	-27	-25	-6	37%	?
Oc1ccc(N2CCN(Cc3ccc(OCCCN4CCCCC4)cc3)CC2)cc1	-3	-4	-2	?	6%[5.75 µM]
CN1CC(=O)N(CC(=O)Nc2ccc(OC(F)(F)F)cc2)c2ccccc2C1=O	.	2	.	.	.
CCCCn1c(SCC(N)=O)nc2ccc(N3CCOCC3)cc2c1=O	5	?	8	1%	-11%
Cc1noc(/C=C/c2nn(C)cc2Cl)c1[N+](=O)[O-]	7	-98*	2	?	?
COc1ccc(CNC(=O)c2sc(=S)n(-c3ccc(OC)cc3)c2N)cc1	-5	.	5	.	-15%
CC1Cc2ccccc2N1C(=O)c1ccnc(C(C)(C)C)c1 (stereo not given)	-11	20	5	30%	12µM*
COc1ccc(C(C(=O)NCC2CCCO2)N(C(=O)c2snc(C(N)=O)c2N)c2ccc(C)cc2)cc1OC (stereo not given)	-4	-28	-8	13µM*	10µM*
COc1ccc(-c2cn(-c3ccc(C)c(Cl)c3)c(=S)[nH]2)cc1OC	18	-66*	1	63%	10µM*
CCCOc1cccc(C(=O)O)c1	19	39	-3	?	3%
CC(C)CNc1ncnc2[nH]ncc12	.	-22	.	.	.
CCc1ccc(OCC(O)CN2CCN(c3ccc(OC)cc3)CC2)cc1 (stereo not given)	-7	-16	7	?	-40%[0.00184 µM]
CCOc1ccc(CNC(=O)c2ccc(NC(=O)N3CCSc4ncccc43)cc2)cc1	.	0	.	.	.
COc1ccccc1NC(=O)NCc1ccco1	10	-30	-3	-4%	10%
CC(C)CC(=O)Nc1ccc(Oc2ccc3c(c2)C(=O)NC3=O)cc1	4	7	-2	13µM*	15%
Cn1c(=S)[nH]c2cccnc21	-9	26	1	8.3µM*	15%

Assay outcomes: PubChem, National Center for Advancing Translational Sciences (NCATS)
